# Source: PubChem BioAssay (Tox21)
# Unmarked numbers belong to inactive results. Results filed as inconclusive are left out. Entries that show only a call come without a potency. Activity calls are given as the source filed them. Unless noted, the call rests on the fitted dose curve; in most records, active means well fitted curve in the direction sought with a large enough effect in the repeat runs; inconclusive means weak or mixed curves; inactive means flat fitted curve, though single readings scatter.
# Tests used:
# [1] = qHTS assay to test for compound auto fluorescence at 535 nm (green) in HEK293 cells (AID 720680)
# [2] = qHTS assay to test for compound auto fluorescence at 460 nm (blue) in HEK293 cell free culture (AID 720681); further: potency means the concentration at half of the fitted maximal effect
# Procedure, shortened: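 Blue fluorescence (Ex 405/Em 460 nm, triamterene-equivalent) was read immediately after pin transfer of compound or DMSO into medium (DMEM, 10% FBS) without cells.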
# [3] = qHTS assay to test for compound auto fluorescence at 535 nm (green) in HEK293 cell free culture (AID 720682)
# Procedure, shortened: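 DMEM + 10% FBS, cell-free; cpd or DMSO pinned in; Ex485/Em535 read; output as fluorescein-equivalent signal.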
# [4] = qHTS assay to test for compound auto fluorescence at 590 nm (red) in HEK293 cell free culture (AID 720683)
# Procedure, shortened: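 Red-channel autofluorescence of compounds in culture medium (DMEM, 10% FBS), no cells, measured at 540/590 nm. Rose Bengal sodium is the reference fluorophore for equivalence.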
# [5] = qHTS assay to test for compound auto fluorescence at 590 nm (red) in HepG2 cell free culture (AID 720684)
# Procedure, shortened: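 Steps: dispense MEM/10% FBS medium, no cells; pin compound or DMSO vehicle; read red channel, Ex/Em 540/590 nm. Output given as Rose Bengal sodium equivalents.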
# [6] = qHTS assay to test for compound auto fluorescence at 460 nm (blue) in HepG2 cell free culture (AID 720685); further: potency means the concentration at half of the fitted maximal effect
# Procedure, shortened: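 Compound (23 nL) or DMSO pinned into cell-free MEM with 10% FBS; blue fluorescence read at 405/460 nm excitation/emission, expressed as auto-fluorescence equivalency to triamterene.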
# [7] = qHTS assay to test for compound auto fluorescence at 535 nm (green) in HepG2 cell free culture (AID 720686)
# [8] = target: Glucocorticoid receptor (Homo sapiens) (UniProt P04150); assay: qHTS assay to identify small molecule agonists of the glucocorticoid receptor (GR) signaling pathway (AID 720691; active means well fitted activation curve with a large enough effect in the signal ratio in the repeat runs, not every such curve was filed as active; the % refers to the signal ratio)
# Sequence of Glucocorticoid receptor (Homo sapiens) (P04150 whole entry, looked up): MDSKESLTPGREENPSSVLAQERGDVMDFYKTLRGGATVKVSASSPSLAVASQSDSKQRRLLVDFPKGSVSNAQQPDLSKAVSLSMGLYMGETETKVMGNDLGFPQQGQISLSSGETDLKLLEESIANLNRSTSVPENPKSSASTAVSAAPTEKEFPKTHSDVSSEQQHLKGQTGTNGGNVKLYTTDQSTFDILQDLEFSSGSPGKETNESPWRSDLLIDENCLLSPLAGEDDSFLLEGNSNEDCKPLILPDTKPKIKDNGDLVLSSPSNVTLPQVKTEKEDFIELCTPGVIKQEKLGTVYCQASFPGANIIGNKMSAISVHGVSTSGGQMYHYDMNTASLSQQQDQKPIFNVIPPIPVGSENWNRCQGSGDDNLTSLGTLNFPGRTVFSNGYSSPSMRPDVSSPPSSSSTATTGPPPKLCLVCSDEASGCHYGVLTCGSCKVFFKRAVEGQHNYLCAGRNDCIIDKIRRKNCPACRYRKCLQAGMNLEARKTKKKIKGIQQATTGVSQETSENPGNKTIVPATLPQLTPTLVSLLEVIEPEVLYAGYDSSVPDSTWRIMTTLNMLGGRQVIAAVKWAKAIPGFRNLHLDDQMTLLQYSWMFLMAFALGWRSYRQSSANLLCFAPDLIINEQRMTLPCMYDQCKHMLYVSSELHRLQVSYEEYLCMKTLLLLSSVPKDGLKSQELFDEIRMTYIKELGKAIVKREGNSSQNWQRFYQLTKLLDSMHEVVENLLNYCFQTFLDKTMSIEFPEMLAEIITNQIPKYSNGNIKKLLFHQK
# Procedure, shortened: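 qHTS in GR-bla HeLa cells: 4 h settling at 37 C/5% CO2, 18 h compound incubation at 37 C, 2 h LiveBLAzer B/G FRET substrate at room temperature, fluorescence intensity measured.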
# [9] = qHTS assay to test for compound auto fluorescence at 460 nm (blue) in HepG2 cells (AID 720687); further: potency means the concentration at half of the fitted maximal effect
# Procedure, shortened: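 Blue-channel autofluorescence (Ex/Em 405/460 nm, triamterene-equivalent) was measured after 1 hr compound exposure at 37 C, 5% CO2. Cells were HepG2, plated overnight at 37 C in MEM plus 10% FBS.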
# [10] = target: Glucocorticoid receptor (Homo sapiens) (UniProt P04150); assay: qHTS assay to identify small molecule antagonists of the glucocorticoid receptor (GR) signaling pathway (AID 720692; active means well fitted inhibition curve with a large enough effect in the signal ratio in the repeat runs, not every such curve was filed as active; the % refers to the signal ratio)
# Procedure, shortened: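 Inhibition of glucocorticoid signalling is measured in HeLa cells with a GRE-controlled beta-lactamase reporter; cells are co-treated with compound and 5 nM dexamethasone (final) for 18 h before FRET substrate readout.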
# Tags describe the fitted curve by direction and shape or compound fluorescence and quenching.
smiles,measurement,setting,value
N=C(N=C(N)N)N1CCOCC1,"fluorescence, % of fluorescein",[1],-0.0392% [at 18.6 µM]
same,"fluorescence, % of fluorescent control",[2],0.0143% [at 18.6 µM]
same,activity change,[3],-0.0209% [at 18.6 µM]
same,"fluorescence, % of fluorescent control",[4],0.292% [at 18.6 µM]
same,"fluorescence, % of Rose Bengal",[5],0.0286% [at 18.6 µM]
same,"fluorescence, % of fluorescent control",[6],0.021% [at 18.6 µM]
same,"fluorescence, % of fluorescein control",[7],-0.0914% [at 18.6 µM]
same,Potency,[8],inactive
O=S1(=O)c2cccc3cccc(c23)N1CCCN1CCN(c2ccc(F)cc2)CC1,outcome,[1],inactive
same,Potency,[2],inactive
same,outcome,[4],inactive
same,outcome,[5],inactive
same,Potency,[6],inactive
same,outcome,[7],inactive
same,Potency,[9],inactive
same,Potency,[8],inactive
CC(C)c1ccc2c(C(C)C)cc(C(C)C)c(S(=O)(=O)O)c2c1,outcome,[1],inactive
same,Potency,[2],inactive
same,outcome,[4],inactive
same,outcome,[5],inactive
same,Potency,[6],inactive
same,outcome,[7],inactive
same,Potency,[9],inactive
same,Potency,[8],inactive
CCCCC(CC)COCCCN (stereo unspecified),outcome,[1],inactive
same,Potency,[2],inactive
same,outcome,[4],inactive
same,outcome,[5],inactive
same,Potency,[6],inactive
same,outcome,[7],inactive
same,Potency,[9],inactive
same,Potency,[8],inactive
CC(=O)O[C@@H]1C(=O)O[C@@H]2[C@H]1OC(=O)[C@@H]2OC(C)=O,outcome,[1],inactive
same,Potency,[2],inactive
same,outcome,[4],inactive
same,outcome,[5],inactive
same,Potency,[6],inactive
same,outcome,[7],inactive
same,Potency,[9],inactive
same,Potency,[8],inactive
same,Potency,[10],inactive
CN(C)C/C=C(/c1ccc(Br)cc1)c1cccnc1,outcome,[1],inactive
same,Potency,[2],inactive
same,outcome,[4],inactive
same,outcome,[5],inactive
same,Potency,[6],inactive
same,outcome,[7],inactive
same,Potency,[9],inactive
same,Potency,[8],inactive
C=C(C)C(=O)OCCOc1ccccc1,outcome,[1],inactive
same,Potency,[2],inactive
same,outcome,[4],inactive
same,outcome,[5],inactive
same,Potency,[6],inactive
same,outcome,[7],inactive
same,Potency,[9],inactive
same,Potency,[8],inactive
same,Potency,[10],inactive
COc1cc(C(C)(C)C)c(O)c(C(C)(C)C)c1,outcome,[1],inactive
same,Potency,[2],inactive
same,outcome,[4],inactive
same,outcome,[5],inactive
same,Potency,[6],inactive
same,outcome,[7],inactive
same,Potency,[9],inactive
same,Potency,[8],inactive
same,Potency,[10],inactive
Cc1ccc(O)c([C@H](CCN(C(C)C)C(C)C)c2ccccc2)c1,outcome,[1],inactive
same,Potency,[2],inactive
same,outcome,[4],inactive
same,outcome,[5],inactive
same,Potency,[6],inactive
same,outcome,[7],inactive
same,Potency,[9],inactive
same,Potency,[8],inactive
CC(C)(C)c1cc(O)c(C(C)(C)C)cc1O,outcome,[1],inactive
same,Potency,[2],inactive
same,outcome,[4],inactive
same,outcome,[5],inactive
same,Potency,[6],inactive
same,outcome,[7],inactive
same,Potency,[9],inactive
same,Potency,[8],inactive
CC(Cc1cccc(C(F)(F)F)c1)NCCOC(=O)c1ccccc1 (stereo unspecified),outcome,[1],inactive
same,Potency,[2],inactive
same,outcome,[4],inactive
same,outcome,[5],inactive
same,Potency,[6],inactive
same,outcome,[7],inactive
same,Potency,[9],inactive
same,Potency,[8],inactive
Nc1nc(N)c2nc(CNc3ccc(C(=O)N[C@@H](CCC(=O)O)C(=O)O)cc3)cnc2n1,outcome,[1],inactive
same,Potency,[2],39.8 µM (active)
same,outcome,[4],inactive
same,outcome,[5],inactive
same,Potency,[6],35.5 µM [fluorescent] (active)
same,outcome,[7],inactive
same,Potency,[9],39.8 µM [fluorescent] (active)
same,Potency,[8],inactive
same,Potency,[10],inactive
CCCCCCCCCCCCCCC1CO1 (stereo unspecified),outcome,[1],inactive
same,Potency,[2],inactive
same,outcome,[4],inactive
same,outcome,[5],inactive
same,Potency,[6],inactive
same,outcome,[7],inactive
same,Potency,[9],inactive
same,Potency,[8],inactive
same,Potency,[10],inactive
CCCCCCCCN(C)C,outcome,[1],inactive
same,Potency,[2],inactive
same,outcome,[4],inactive
same,outcome,[5],inactive
same,Potency,[6],inactive
same,outcome,[7],inactive
same,Potency,[9],inactive
same,Potency,[8],inactive
same,Potency,[10],inactive
O=C(O)C1CCC(C(=O)O)CC1 (stereo unspecified),outcome,[1],inactive
same,Potency,[2],inactive
same,outcome,[4],inactive
same,outcome,[5],inactive
same,Potency,[6],inactive
same,outcome,[7],inactive
same,Potency,[9],inactive
same,Potency,[8],inactive
same,Potency,[10],inactive
OC(CCN1CCCCC1)(c1ccccc1)C1CCCCC1 (stereo unspecified),outcome,[1],inactive
same,Potency,[2],inactive
same,outcome,[4],inactive
same,outcome,[5],inactive
same,Potency,[6],inactive
same,outcome,[7],inactive
same,Potency,[9],inactive
CCN(CC)CCc1nc(-c2ccccc2)no1,"fluorescence, % of fluorescein",[1],-0.143% [at 18.6 µM]
same,"fluorescence, % of fluorescent control",[2],-0.0186% [at 18.6 µM]
same,"fluorescence, % of fluorescent control",[4],-0.0001% [at 18.6 µM]
same,"fluorescence, % of Rose Bengal",[5],0.0837% [at 18.6 µM]
same,"fluorescence, % of fluorescent control",[6],-0.0109% [at 18.6 µM]
same,"fluorescence, % of fluorescein control",[7],-0.0688% [at 18.6 µM]
same,"fluorescence, % of fluorescent control",[9],-0.0362% [at 18.6 µM]
same,Potency,[8],inactive
Cc1occc1S,outcome,[1],inactive
same,Potency,[2],inactive
same,outcome,[4],inactive
same,outcome,[5],inactive
same,Potency,[6],inactive
same,outcome,[7],inactive
same,Potency,[9],inactive
same,Potency,[8],inactive
CC(O)C1CCCCC1 (stereo unspecified),outcome,[1],inactive
same,Potency,[2],inactive
same,outcome,[4],inactive
same,outcome,[5],inactive
same,Potency,[6],inactive
same,outcome,[7],inactive
same,Potency,[9],inactive
same,Potency,[8],inactive
COc1ccc(OC)c(OC)c1,outcome,[1],inactive
same,Potency,[2],inactive
same,outcome,[4],inactive
same,outcome,[5],inactive
same,Potency,[6],inactive
same,outcome,[7],inactive
same,Potency,[9],inactive
same,Potency,[8],inactive
c1ccc(-c2nc[nH]c2-c2ccccc2)cc1,outcome,[1],inactive
same,Potency,[2],inactive
same,outcome,[4],inactive
same,outcome,[5],inactive
same,Potency,[6],inactive
same,outcome,[7],inactive
same,Potency,[9],inactive
Cc1ncsc1CCO,outcome,[1],inactive
same,Potency,[2],inactive
same,outcome,[4],inactive
same,outcome,[5],inactive
same,Potency,[6],inactive
same,outcome,[7],inactive
same,Potency,[9],inactive
CC(=O)c1c(C)c([N+](=O)[O-])c(C(C)(C)C)c([N+](=O)[O-])c1C,outcome,[1],inactive
same,Potency,[2],inactive
same,outcome,[4],inactive
same,outcome,[5],inactive
same,Potency,[6],inactive
same,outcome,[7],inactive
same,Potency,[9],inactive
same,Potency,[8],inactive
same,Potency,[10],inactive
CN1CCC[C@@H]1c1cccnc1,outcome,[1],inactive
same,Potency,[2],inactive
same,outcome,[4],inactive
same,outcome,[5],inactive
same,Potency,[6],inactive
same,outcome,[7],inactive
same,Potency,[9],inactive
CN(C(=O)CCCOc1ccc2[nH]c(=O)ccc2c1)C1CCCCC1,outcome,[1],inactive
same,Potency,[2],inactive
same,outcome,[4],inactive
same,outcome,[5],inactive
same,Potency,[6],inactive
same,outcome,[7],inactive
same,Potency,[9],inactive
same,Potency,[8],inactive
same,Potency,[10],inactive
O=[N+]([O-])c1cc[n+]([O-])cc1,outcome,[1],inactive
same,Potency,[2],inactive
same,outcome,[4],inactive
same,outcome,[5],inactive
same,Potency,[6],inactive
same,outcome,[7],inactive
same,Potency,[8],inactive
CC(=O)/C(C)=C/C1C(C)=CCCC1(C)C (stereo unspecified),outcome,[1],inactive
same,Potency,[2],inactive
same,outcome,[4],inactive
same,outcome,[5],inactive
same,Potency,[6],inactive
same,outcome,[7],inactive
same,Potency,[9],inactive
same,Potency,[8],inactive
same,Potency,[10],inactive
